Where “and” joins values, the source holds several entries; their conditions need not be identical. Equal entries are not always repeated. Out of some 110,000 compounds screened, about 190 (0.17%) were called active. No stated cut-off is given here; in the data, active means inhibition above about 50%; inactive means the rest. What follows is part of a selection rich in actives, with near analogues and random picks from the rest. Measured potencies and affinities stand elsewhere.

In this experiment the target is Dual specificity protein phosphatase 6 (Rattus norvegicus) (UniProt Q64346). The experiment in a line: inhibition of rat DUSP6 enzyme activity – biochemical, in vitro, primary screen (AID 425).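 Further: plate controls were vehicle for no effect and reference inhibitor for full effect.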 As to conditions: recombinant MKP-3 phosphatase activity, fluorescence; at 20 µM; hits give high values.
Dual specificity protein phosphatase 6 (Rattus norvegicus), sequence (Q64346 whole entry, looked up): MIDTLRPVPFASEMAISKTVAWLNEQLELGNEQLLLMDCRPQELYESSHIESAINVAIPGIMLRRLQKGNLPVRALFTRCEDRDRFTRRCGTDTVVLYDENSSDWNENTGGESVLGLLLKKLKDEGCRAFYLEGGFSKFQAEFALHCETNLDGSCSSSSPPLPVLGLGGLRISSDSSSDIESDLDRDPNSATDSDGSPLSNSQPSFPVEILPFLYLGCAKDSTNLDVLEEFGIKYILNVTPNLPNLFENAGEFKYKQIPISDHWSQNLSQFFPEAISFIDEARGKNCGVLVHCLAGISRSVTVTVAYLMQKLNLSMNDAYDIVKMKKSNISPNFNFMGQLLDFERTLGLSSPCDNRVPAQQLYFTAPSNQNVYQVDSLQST
The inhibition is the change of the read-out against control, counted positive when it falls. `Cc1ccc(-c2ccccc2)n1-c1ccccc1C(=O)O`: the inhibition was 5% (inactive).

Consider `O=C(O)c1ccc(NC(=O)c2cc3cc(Br)ccc3oc2=O)cc1`, for which the inhibition is 3.5% (inactive).

As for `CC(C)(C)C(=O)CC(O)(c1ccccc1)C(F)(F)C(F)F` (stereo not drawn), the inhibition is -1.8% (inactive).

Regarding `Cc1ccc(C)n1-c1ccc(Cl)cc1C(=O)O`, the inhibition was 104% (active).

In the case of `CCOC(=O)c1sc2nc(SCC(=O)NCc3ccco3)n(Cc3ccccc3)c(=O)c2c1C`, the inhibition was -3.7% (inactive).

As to `CC(=O)Nc1ccc(S(=O)(=O)/N=C2/NC(=O)CS2)cc1`, the inhibition was -0.8% (inactive).

With `COc1ccccc1C=C1C(=O)NC(=S)N(c2ccccc2F)C1=O`, the inhibition is 3% (inactive).

As to `O=[N+]([O-])c1cccc(S(=O)(=O)/N=C(/Nc2ccccc2)c2ccccc2)c1`, the inhibition was 0.1% (inactive).

Regarding `CN(C)c1ccc(C(C2=C(O)CC(C)(C)CC2=O)C2=C(O)CC(C)(C)CC2=O)cc1`, the inhibition is 3.2% (inactive).

As for `O=C(O)c1cccc(N2C(=O)CCC2=O)c1`, the inhibition was -5.5% (inactive).

For `CC(=O)N(C1=C(Cl)C(=O)c2ccccc2C1=O)c1ccc(Br)cc1`, the inhibition was 21.1% (inactive).

Regarding `Oc1c(Br)cc(Br)cc1C=Nc1ccc(Cl)c2cccnc12`, the inhibition is 98.2% (active).

Regarding `COc1cccc(-c2cc(C(=O)Nc3c(C)nn(Cc4ccccc4)c3C)no2)c1`, the inhibition is 0.1% (inactive).

`CN(C)c1ccc(NC(=S)Nc2ccccc2)cc1`: the inhibition is 0.8% (inactive).

Consider `COc1ccc(OC)c(CN2C(=O)c3ccccc3C2C(=O)NCc2cccnc2)c1` (stereo not drawn), for which the inhibition was -10.2% (inactive).

For `C=CCOc1ccc(/C=C2\C(=O)NC(C)=C2C(=O)OC)cc1OC`, the inhibition is 3% (inactive).

For `Cc1cc(Nc2ccccc2)n(-c2ccccc2)n1`, the inhibition was -6.8% (inactive).

On to `CCCOc1ccc(C(=O)Nc2ccc(C)cc2[N+](=O)[O-])cc1`, for which the inhibition was 2.7% (inactive).

Turning to `Cn1cccc1Cc1nnc(SCC(=O)Nc2nc3ccccc3s2)n1CCc1ccccc1`, the inhibition is -4.6% (inactive).

Take `O=C1C(Nc2ccc(Cl)cc2)=C(N2CCCCC2)C(=O)c2ccccc21`: the inhibition was 55.2% (active).

With `O=C(NC(Cc1ccccc1)C(=O)N1CCN(c2ccccn2)CC1)c1ccco1` (stereo not drawn), the inhibition is -1.1% (inactive).

Consider `Oc1cccc(C=Nc2ccccc2)c1O`, for which the inhibition is 120% (active).

On to `Cc1ccc(S(=O)(=O)Cc2ccc(C(=O)N3CCN(c4ccc(F)cc4)CC3)o2)cc1`, for which the inhibition was -8.1% (inactive).

As for `C=CCN1C(=O)/C(=C\c2ccc([N+](=O)[O-])o2)C(=O)NC1=S`, the inhibition was 95.8% (active).

On to `COc1ccc(Cl)cc1C(=O)Nc1nc2ccc(S(C)(=O)=O)cc2s1`, for which the inhibition was 3.8% (inactive).

For the compound `Cc1[nH]n2c(=O)cc(C(C)C)nc2c1-c1ccccc1`, the inhibition is -5.8% (inactive).

On to `O=C(N/N=C\c1cn(Cc2ccc(Cl)c(Cl)c2)c2ccccc12)c1ccc([N+](=O)[O-])cc1`, for which the inhibition is -0.1% (inactive).

For `COc1ccc(C(=O)/C=C/c2c(Cl)cccc2Cl)cc1`, the inhibition was 10.2% (inactive).

Take `Cc1ccc(C)n1-c1ccccc1C(=O)O`: the inhibition was 72.7% (active).

With `CCNC(=S)Nc1ccccc1Cl`, the inhibition is -1.1% (inactive).

For `CCCC(C)NS(=O)(=O)c1ccc(C)cc1` (stereo not drawn), the inhibition was -0.1% (inactive).

For `O=C1NN(c2ccccc2)C(=O)/C1=C/c1ccc([N+](=O)[O-])o1`, the inhibition was 56.6% (active).

`Cc1ccc2nc(NC(=O)c3ccccc3)sc2c1`: the inhibition was 1.9% (inactive).

For the compound `O=[N+]([O-])c1ccc(C=Nc2ccc(Oc3ccccc3)cc2)s1`, the inhibition was 0.3% (inactive).

On to `CC(=O)N(C)c1ccc(NC(=S)Nc2ccccc2)cc1`, for which the inhibition is 2.9% (inactive).

For `O=S(=O)(Nc1ncnc2c1oc1ccccc12)c1ccc(Cl)s1`, the inhibition was -12.5% (inactive).

Turning to `Cc1ccc(/C(O)=C2\C(=O)C(=O)N(CCCC(=O)O)C2c2ccccc2)cc1` (stereo not drawn), the inhibition was 2.5% (inactive).

For `O=C1/C(=C\c2ccco2)CC2CC1C/C(=C/c1ccco1)C2=O`, the inhibition was 55.6% (active).

As for `Brc1ccc(/C=N/n2c(-c3ccccc3)nnc2-c2ccccc2)cc1`, the inhibition was -2.7% (inactive).

Take `COC(=O)c1c(-c2ccccc2)csc1NC(=O)CCCC(=O)O`: the inhibition was 3.6% (inactive).

Regarding `CCOC(=O)c1ccc(NC(=O)COc2ccc(Cl)cc2C)cc1`, the inhibition is 2.5% (inactive).

As to `O=C1NC(=S)N/C1=C/c1cc2c(cc1Cl)OCO2`, the inhibition was 0.8% (inactive).

Regarding `O=C(O)CCCCCN1C(=O)C(=O)/C(=C(/O)c2ccccc2)C1c1ccc(F)cc1` (stereo not drawn), the inhibition was 0.8% (inactive).

For `Cc1ccc(N2C(=O)NC(=O)/C(=C\c3ccc(I)o3)C2=O)cc1`, the inhibition is 5.4% (inactive).

Regarding `O=C1NC(=S)S/C1=C\c1ccccc1[N+](=O)[O-]`, the inhibition is 122% (active).

On to `O=C(CNc1cccc2ccccc12)N/N=C/c1cn(Cc2ccccc2)c2ccccc12`, for which the inhibition is 4.7% (inactive).

For `N/C(=N\OC(=O)c1ccccc1I)c1cccnc1`, the inhibition was -4% (inactive).

For `O=c1/c(=C\c2ccc(-c3cccc(Br)c3)o2)sc2nc3ccccc3n12`, the inhibition was 1.3% (inactive).

As for `COc1ccc(/C=N/NC(=O)c2cc(-c3ccc(Cl)cc3)n[nH]2)cc1`, the inhibition is 3.6% (inactive).

On to `COc1cccc(/C=N/n2c(SC)nnc2-c2ccccc2)c1O`, for which the inhibition was -6.8% (inactive).

`COn1c(C)c(C(C)=O)c2c3nonc3ccc21`: the inhibition is -7.8% (inactive).

As to `Cc1ccc(C(=O)O)cc1N1C(=O)c2ccccc2C1=O`, the inhibition is -1.1% (inactive).

In the case of `O=C(Nc1nncs1)c1cc(-c2ccccc2Cl)nc2ccccc12`, the inhibition was 1.9% (inactive).

Consider `CCCCNCCCOc1ccccc1CC`, for which the inhibition is -0.3% (inactive).

Take `O=C1CC(c2cccs2)CC2=C1C(c1ccsc1)Nc1ccccc1N2` (stereo not drawn): the inhibition is -0.1% (inactive).

Take `O=C1N=C(N=Nc2c(O)[nH]c3ccccc23)S/C1=C/c1ccc(Br)cc1`: the inhibition is 53.2% (active).

`CCOc1ncccc1C(=O)OCC(=O)NCCc1ccc(OC)cc1`: the inhibition is 1.6% (inactive).

Take `Cc1ccc(C)c(S(=O)(=O)/N=C2\C=CC(=O)c3ccccc32)c1`: the inhibition is 63.5% (active).

Consider `O=C(O)c1ccc(NC2=C(N3CCCCC3)C(=O)c3ccccc3C2=O)cc1`, for which the inhibition is 1.7% (inactive).

For the compound `O=C(Cn1c(O)c(N=NC(=O)C(=O)Nc2ccc([N+](=O)[O-])cc2)c2ccccc21)Nc1ccccc1`, the inhibition is -0.4% (inactive).

As to `O=C(NN=C1CCN(Cc2ccccc2)CC1)c1sc2ccccc2c1Cl`, the inhibition was 0.3% (inactive).

Turning to `CCOC(=O)c1ccc2c(c1)C1C=CCC1C(c1ccc(Cl)cc1Cl)N2` (stereo not drawn), the inhibition was 3.3% (inactive).

Turning to `Cn1c(-c2ccccn2)nc2ccccc21`, the inhibition was 1.2% (inactive).

For the compound `CS(=O)(=O)N(CC(=O)NCc1ccccn1)c1ccc2c(c1)OCCO2`, the inhibition is -1.1% (inactive).

For the compound `N#Cc1ccc(N=Cc2cccc(O)c2O)cc1`, the inhibition was -1.9% (inactive).

Consider `CC(=O)Nc1ccc2c(c1)C1C=CCC1C(C(=O)O)N2` (stereo not drawn), for which the inhibition is 3% (inactive).

With `CN(C)c1ccc(C=Nc2ccc(N(C)C)cc2)cc1`, the inhibition was -3.9% (inactive).

As for `CCCCOCCCNC(=O)N[C@@H](CC(C)C)C(=O)O`, the inhibition is 7.7% (inactive).

Turning to `CC(C)(C)C1=CC(=O)C=C(C(C)(C)C)C1=O`, the inhibition is 6.8% (inactive).

As to `O=C1N=c2ccccc2=C1c1sc(=O)n(-c2ccc(O)cc2)c1O`, the inhibition is 0.6% (inactive).

`COc1ccc2c(c1)c(=O)c(Br)c(C)n2Cc1ccccc1`: the inhibition was -17.6% (inactive).

For the compound `Cc1ccc(-c2ccc(C=C3C(=O)NC(=O)NC3=O)o2)c(Br)c1`, the inhibition is 26.6% (inactive).

Consider `CCOC(=O)C1C(=O)CC(C)(O)C(C(=O)OCC)C1c1ccc(OCC)cc1` (stereo not drawn), for which the inhibition is 0.2% (inactive) and -2.5% (inactive).

Consider `O=C(CN1CCCCCC1)Nc1cccc2c1OCO2`, for which the inhibition is 0.2% (inactive) and -9.3% (inactive).

In the case of `C=CCn1c(SCC(=O)NCc2cccs2)nnc1C1CCCCC1`, the inhibition is -0.2% (inactive).

In the case of `CC(C)OC1=C(Cl)C(=O)c2ccccc2C1=O`, the inhibition is 5.3% (inactive).

With `Cn1cnnc1Sc1nc2c(c(=O)n(C)c(=O)n2C)n1C`, the inhibition was -3.7% (inactive).

As to `Cc1ccc(-c2nnn(CC(=O)N(Cc3ccccc3)C(C(=O)NC3CCCC3)c3ccncc3)n2)o1` (stereo not drawn), the inhibition is -0.8% (inactive).

Regarding `Cc1ccc(-c2nc(-c3cc4cc([N+](=O)[O-])c(O)cc4oc3=O)cs2)cc1`, the inhibition was -1.3% (inactive).

In the case of `Cc1cccc(-c2nnc(SCc3nc4ccccc4[nH]3)n2Cc2ccco2)c1`, the inhibition was -6.8% (inactive).

Turning to `CC(C)(C)C1=CC(N)=C(C(C)(C)C)C(=O)C1=O`, the inhibition is 86.4% (active).

For `CCOc1ccc(N(CC(=O)NCc2ccc(Cl)cc2)S(=O)(=O)c2ccc(Br)cc2)cc1`, the inhibition was 54.4% (active).

For the compound `COC(=O)c1c(NC(=O)c2c(C)noc2C)sc2c1CCCCCC2`, the inhibition is -8.3% (inactive).

On to `CC(=O)C(C(C)=O)C1=CC(=O)C(=O)c2ccccc21`, for which the inhibition was 91.6% (active).

Regarding `CCOc1cc(C(=O)Nc2ccc(OCc3ccccc3)cc2)cc(OCC)c1OCC`, the inhibition is 7% (inactive).

Turning to `Oc1ccc(N=Cc2cc(Br)cc(Br)c2O)cc1`, the inhibition was 9.6% (inactive).

As to `O=C(CSC(=S)N1CCOCC1)c1ccc([N+](=O)[O-])cc1`, the inhibition was 2.2% (inactive).

On to `CCCC(=O)OCC(=O)Nc1cc(C(C)(C)C)nn1-c1ccccc1`, for which the inhibition is -0.4% (inactive).

In the case of `CCOC(=O)/C=C/CSc1nc2sc3c(c2c(=O)[nH]1)CCCC3`, the inhibition was 3.4% (inactive).

As for `CSCCNS(=O)(=O)c1ccc(NC(C)=O)cc1`, the inhibition is 1.1% (inactive).

Regarding `O=C(NC1(O)C(=O)c2ccccc2C1=O)c1ccccc1`, the inhibition was 21.6% (inactive).

On to `C/C(=N\NC(=O)C1(C)CC1(Br)Br)c1ccc(Br)s1` (stereo not drawn), for which the inhibition is 0.4% (inactive).

Take `Cc1cc(/C=C2\C(=O)NC(=S)N(c3cccc(Cl)c3)C2=O)c(C)n1C`: the inhibition is -0.4% (inactive).

Turning to `O=C1NN(c2ccccc2)C(=O)/C1=C/c1ccc(-c2ccccc2[N+](=O)[O-])o1`, the inhibition was 16% (inactive).

Turning to `Cc1ccc(NC(=O)C(=O)NCC(C)C)cc1`, the inhibition was -6.8% (inactive).

Regarding `COc1cc(/C=C2/SC(=S)NC2=O)c([N+](=O)[O-])cc1OC`, the inhibition was 50.1% (active).

Turning to `Cc1c(O)ccc2c1oc(=O)c1ccccc12`, the inhibition is 1.2% (inactive).

Consider `O=C(NN1C(=O)/C(=C/c2cc3c(cc2[N+](=O)[O-])OCO3)SC1=S)c1ccccc1Cl`, for which the inhibition was 8.9% (inactive).
